A structure can be active in one record and inactive in another. Active and inactive are the calls of the source. How the source made its calls: active means hit-call score of the fitted dose curve at least 0.9, where 1 is the maximum; inactive means score below 0.9.
Read-out: Vascular endothelial growth factor receptor 2 (Homo sapiens) (UniProt P35968)
Assay: BSK_4H_VEGFRII: BioMAP Diversity Plus: 4H Assay for Vascular endothelial growth factor receptor 2 (VEGFR2) Biomarker Activity (AID 2283031)
Conditions: primary human endothelial cells (HUVEC); actives raise or lower the signal
Procedure: BSK_4H is a cell-based, multiplexed-readout assay that uses umbilical vein endothelium, a human vascular primary cell, with measurements taken at 24 hours after chemical dosing in a 96-well plate.BSK_4H_VEGFRII is an assay component measured in the BSK_4H assay. It measures VEGFRII antibody related to regulation of gene expression using ELISA technology.Data from the assay component BSK_4H_VEGFRII was analyzed into 1 assay endpoint. This assay endpoint, BSK_4H_VEGFRII, was analyzed with bidirectional fitting relative to DMSO as the negative control and baseline of activity. Using a type of binding reporter, gain or loss-of-signal activity can be used to understand changes in the signaling as they relate to the gene KDR. Furthermore, this assay endpoint can be referred to as a primary readout, because this assay has produced multiple assay endpoints where this one serves a signaling function. To generalize the intended target to other relatable targets, this assay endpoint is annotated to the kinase intended target family, where the subfamily is receptor tyrosine kinase.
The levels of cell surface (or secreted, indicated by the prefix "s") biomarker endpoints were measured by ELISA. Overt cytotoxicity to cells in confluent adherent cultures (all systems other than the BT system) was assessed by measuring total protein levels using sulforhodamine B (SRB) staining in parallel cultures at the time of biomarker measurements, indicated as SRB endpoints. For proliferation assays for adherent cell types, individual cell types are cultured at sub-confluence and relative cell numbers quantified by SRB staining at time points optimized for each system (48 h: 3C and CASM3C systems; 72 h: BT and HDF3CGF systems; 96 h: SAg system). SRB was performed by staining cells with 0.1% SRB after fixation with 10% TCA and reading wells at 560 nm.Viability and proliferation of PBMC (T cells) was quantified by Alamar Blue reduction for the SAg and BT systems. For PBMC viability (referred to as PBMC Cytotoxicity within the assay endpoint names), cells were plated (75,000/well in a 96-well plate) and then chemical samples added for 1 h before addition of activators, SEB and TSST-1 (20 ng/mL final concentration each). Cells were incubated for 90 h. Then, Alamar Blue (20 uL/well) (Invitrogen, Cat DAL1100) was added for 6 h, and the plates were read with a fluorescence microplate reader at 546/580 nm (excitation/emission). For PBMC proliferation, cells were plated and activated as above but incubated for only 16 h prior to addition of Alamar Blue. Plates were read after 6 h.

SMILES | outcome | AC50
CCCCOCCOP(=O)(OCCOCCCC)OCCOCCCC | inactive | –
c1ccc(OP(Oc2ccccc2)Oc2ccccc2)cc1 | inactive | –
CCOC(=O)c1ccccc1C(=O)OCC | inactive | –
O=C(O)C(Cl)Cl | inactive | –
CCOP(=S)(S)OCC | inactive | –
Nc1ccc([N+](=O)[O-])cc1Cl | inactive | –
CN(C)C(=O)Cl | inactive | –
COP(=O)(CCC(=O)NCO)OC | inactive | –
CCOP(=S)(OCC)SCn1nnc2ccccc2c1=O | inactive | –
FC(F)(F)C(F)(C(F)(F)F)C(F)(F)C(F)(F)CC1CO1 (stereo not given) | inactive | –
CCCCN(CCCC)SN(C)C(=O)Oc1cccc2c1OC(C)(C)C2 | – | 31 µM (active)
COP(=O)(O)OC | inactive | –
CCOP(=S)(OCC)SCSCC | inactive | –
CCCCCCCc1ccc(O)cc1 | inactive | –
CC(C)(C)c1ccccc1OP(=O)(Oc1ccccc1)Oc1ccccc1 | inactive | –
O=S(=O)(F)C(F)(F)C(F)(F)C(F)(F)C(F)(F)C(F)(F)C(F)(F)C(F)(F)C(F)(F)F | inactive | –
CCC1(c2ccccc2)C(=O)N=C(O)NC1=O (stereo not given) | inactive | –
Cc1c([N+](=O)[O-])cc2c(c1[N+](=O)[O-])C(C)(C)CC2(C)C | inactive | –
O=[N+]([O-])c1ccc(Cl)c(Cl)c1 | inactive | –
COC(=O)C(F)(F)C(F)(F)OC(F)(C(F)(F)F)C(F)(F)OC(F)=C(F)F (stereo not given) | inactive | –

SMILES | outcome | AC50
CC(O)C(F)(F)C(F)(F)F (stereo not given) | inactive | –
Cc1ccc(N)cc1N | inactive | –
O=C(O)C(F)(F)C(F)(F)C(=O)O | inactive | –
CCOP(=S)(NC(C)C)Oc1ccccc1C(=O)OC(C)C (stereo not given) | inactive | –
ClC(Cl)(Cl)c1ccccc1 | inactive | –
ClC1=C(Cl)C2(Cl)C3C(Cl)C(Cl)CC3C1(Cl)C2(Cl)Cl (stereo not given) | – | 30.3 µM (active)
O=C(O)C=CC(F)(C(F)(F)F)C(F)(F)F | inactive | –
O=C(O)C1C(C(=O)O)C2(Cl)C(Cl)=C(Cl)C1(Cl)C2(Cl)Cl (stereo not given) | inactive | –
O=C(O)C(F)(F)OC(F)(F)C(F)(F)OC(F)(F)F | inactive | –
CC(C)(C)OOC(C)(C)C | inactive | –
N#Cc1c(-c2ccc(Cl)cc2)[nH]c(C(F)(F)F)c1Br | – | 0.016 µM (active)
Cc1ccc2c(c1N)C(=O)c1ccccc1C2=O | inactive | –
CCC(C)(C)c1ccc(O)cc1 | inactive | –
[N-]=[N+]=[N-] | inactive | –
C=CC(=O)OCC(CC)(COC(=O)C=C)COC(=O)C=C | – | 5.14 µM (active)
OCC(F)(F)OC(F)(F)C(F)(F)OC(F)(F)C(F)(F)OC(F)(F)F | inactive | 42.9 µM (active)
c1cc2c3c(cccc3c1)CC2 | inactive | –
c1ccc2c(c1)sc1ccccc12 | inactive | –
OCC1CO1 (stereo not given) | inactive | –
